# Experimental data taken from PubChem BioAssay (NCI).
# This is part of a sample that, as a whole, favours compounds with a hit. Of some 83,000 tested, about 20% had one in any assay.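 How to read the values: 0–100, growth inhibition (40 = 60% inhibited); 0, no net growth; -100 to 0, cell death (-40 = 40% of starting cells died; -100 = all dead).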 Unmarked numbers belong to inactive results. Activity calls are given as the source filed them. How the source made its calls: active means growth percent below 10; inactive means the rest.
# Tested on: K-562 leukemia
# Assay: NCI-60 one-dose screen, 48 h (100 = growth as untreated, 0 = no growth, -100 = all killed)
# Settings: 10 µM unless noted
row,SMILES,growth
1,Cc1ccc2c(n1)C(=O)C(Cl)=C(Nc1cccc(C(C)C)c1)C2=O,3.49% (active)
2,Cn1cc(-c2cc(N)n3nc(-c4cn(C)c5ccc(F)cc45)cc3n2)c2cc(F)ccc21,-26.2% (active)
3,Cn1c(SCC(=O)c2cccs2)nc2ccccc2c1=O,78.5%
4,CCCC(=O)NC(c1ccc(N(CC)CC)cc1)c1cc(C)c2cccnc2c1O (centres undefined),14.6%
5,COC(=O)C1CCCN(S(=O)(=O)/N=C2\NC(=O)NC2=C(Cl)Cl)C1 (centres undefined),10.9%
6,O=C(N/N=C/c1ccc([N+](=O)[O-])s1)c1[nH]c2ccc(Br)cc2c1-c1ccccc1,5.34% (active)
7,C=C1CC[C@H]2[C@@](C)(CCC3OC(c4ccc(OCc5cn(C6CC(OC(C)=O)C(OC(C)=O)C(COC(C)=O)O6)nn5)cc4)OC[C@]32C)[C@@H]1/C=C/C1=CCOC1=O (some centres undefined),38.8%
8,COc1ccc([C@@H]2c3[nH]c4ccccc4c3CC3C(=O)N(C4CCN(Cc5c(F)cccc5F)CC4)CC(=O)N32)c(OC)c1 (some centres undefined),62.2% [5.26 µM]
9,O=C(N/N=C/c1ccc(Br)s1)c1[nH]c2ccc(Br)cc2c1-c1ccccc1,7.72% (active)
10,O=C1c2c(c3c4cccnc4[nH]c3c3ccc4ccccc4c23)C(=O)N1CCO,51.4%
11,Nc1c(C(=O)Nc2ccc(C(F)(F)F)cc2)sc2nc(-c3cnccn3)cc(-c3cccs3)c12,35.5%
12,CSc1ccc2c(c1)N(C(=O)/C(C#N)=C/c1c[nH]c3ccccc13)c1ccccc1S2,16.4%
13,Cc1cc(C(=O)Nc2sc3c(c2C(N)=O)CCC(=O)C3)ccc1OCCN1CCCCC1,53.2%
14,CN(C)c1ccc(/C=c2\sc3nc4ccccc4n3c2=O)cc1,96.8%
15,CN(C)c1ccc(/C=C2\Cc3c(F)ccc(Br)c3C2=O)cc1,98.4%
16,CN1CCN(Cc2ccc(NC(=O)c3cncc(C#Cc4cnc5ccc(N6CCSCC6)nn45)c3)cc2C(F)(F)F)CC1,-16.2% (active)
17,COc1cc(/C=C/C(=O)c2ccc(C)cc2)ccc1Oc1nc(NCCO)nc(N2CCOCC2)n1,6.48% (active)
18,O=C(CSc1nnc(-c2ccc3nc(-c4ccc(Cl)cc4)[nH]c3c2)o1)Nc1ccc(C(=O)/C=C/c2ccc(Cl)cc2)cc1,81.4%
19,C#Cc1nc(C2=C(C)C(=N\O)/C(=N/O)C2)cs1,94%
20,CCOc1ccc2nc(NC(=O)c3ccc(C(F)(F)F)cc3)sc2c1,108%

row,SMILES,growth
1,CC(O)C(NC(=O)C1CCCN1C(=O)CNC(=O)C1CC(=O)NCC(=O)NC(Cc2c[nH]c3ccccc23)C(=O)NC(Cc2ccc(O)cc2)C(=O)NCC(=O)NC(CO)C(=O)NC(CCC(N)=O)C(=O)NC(Cc2c[nH]c3ccccc23)C(=O)N1)C(=O)NCC(=O)NC(CCC(N)=O)C(=O)NC(CCCNC(=N)N)C(=O)NC(CC(=O)O)C(=O)O (centres undefined),94.9%
2,CC1=C(C)C(=O)C(Nc2ccccc2)=C(Cl)C1=O,15.9%
3,CO/N=C1\CCc2c(sc(NC(=O)c3cccc(C(F)(F)F)c3)c2C(N)=O)C1,70.1%
4,COc1ccc(CNS(=O)(=O)/N=C2\NC(=O)NC2=C(Cl)Cl)cc1,13%
5,NS(=O)(=O)c1cccc(Nc2nc(SCC(=O)c3ccc([N+](=O)[O-])cc3)nc3ccccc23)c1,19.7%
6,Cn1ccnc1C(=O)/C=C/c1ccc(NC(=O)Nc2ccccc2)cc1,7.81% (active)
7,CCOC(=O)c1sc(N)c(C(=O)OCC)c1C,53.2%
8,CN(C)S(=O)(=O)c1oc(-c2ccccc2)nc1C#N,5.64% (active)
9,O=C1Nc2cc(Cl)ccc2/C1=C\c1ccc(OCc2ccc(Br)cc2F)cc1,3.55% (active)
10,COc1cc(/C=C/C(=O)c2cc(OC)c(OC)c(OC)c2)ccc1OCc1ccccc1,10.2%
11,NC(=O)c1cc(-c2ccc3ncnc(N4CCc5cc(F)c(Cl)cc54)c3c2)cnc1N,35.2%
12,COc1ccc(NC2=C(Cl)C(=O)C(C)=C(C)C2=O)cc1OC,60%
13,Cn1ccnc1C(=O)/C=C/c1ccc(NC(=O)Nc2ccc(F)cc2)cc1,9.78% (active)
14,O=C(CCN1C(=O)/C(=C/c2ccccc2)SC1=S)N1CCOCC1,43.1%
15,Cc1ccc(CNS(=O)(=O)/N=C2\NC(=O)NC2=C(Cl)Cl)cc1,27.7%
16,N#Cc1c(-c2ccc(Cl)cc2)nc(SCc2ccc(F)cc2)nc1N1CCNCC1,-34.5% (active)
17,Clc1ccc(-c2cn3cc(Cc4ccc(Cl)c(Cl)c4)sc3n2)cc1,34.7%
18,COc1ccc(/C=N/NC(=O)c2[nH]c3ccc(Br)cc3c2-c2ccccc2)o1,12.1%
19,O=C(Nc1nc2ccc(O)cc2s1)c1cccc(C(F)(F)F)c1,18.7%
